From ChEMBL document CHEMBL1961873, “Compounds: GSK PKIS; Assays: Nanosyn kinase panel” (2012)

Key:
[1] = biological target: Rho-associated protein kinase 1 (Homo sapiens) (UniProt Q13464); conditions: at 1 µM;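 note: reported values are mean percent inhibition of ROCK1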
[2] = biological target: Rho-associated protein kinase 2 (Homo sapiens) (UniProt O75116); conditions: at 0.1 µM
[3] = biological target: Rho-associated protein kinase 2 (Homo sapiens) (UniProt O75116); conditions: at 1 µM
[4] = biological target: Ribosomal protein S6 kinase alpha-1 (Homo sapiens) (UniProt Q15418); conditions: at 0.1 µM
[5] = biological target: Ribosomal protein S6 kinase alpha-1 (Homo sapiens) (UniProt Q15418); conditions: at 1 µM
[6] = biological target: Ribosomal protein S6 kinase alpha-3 (Homo sapiens) (UniProt P51812); conditions: at 0.1 µM
[7] = biological target: Ribosomal protein S6 kinase alpha-3 (Homo sapiens) (UniProt P51812); conditions: at 1 µM
[8] = biological target: Ribosomal protein S6 kinase alpha-2 (Homo sapiens) (UniProt Q15349); conditions: at 0.1 µM
[9] = biological target: Ribosomal protein S6 kinase alpha-2 (Homo sapiens) (UniProt Q15349); conditions: at 1 µM
[10] = biological target: Ribosomal protein S6 kinase alpha-6 (Homo sapiens) (UniProt Q9UK32); conditions: at 0.1 µM;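 note: reported value is the mean inhibition of RSK4, from the GSK PKIS kinase inhibitor screen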

Sequence of Ribosomal protein S6 kinase alpha-3 (Homo sapiens) (P51812 whole entry): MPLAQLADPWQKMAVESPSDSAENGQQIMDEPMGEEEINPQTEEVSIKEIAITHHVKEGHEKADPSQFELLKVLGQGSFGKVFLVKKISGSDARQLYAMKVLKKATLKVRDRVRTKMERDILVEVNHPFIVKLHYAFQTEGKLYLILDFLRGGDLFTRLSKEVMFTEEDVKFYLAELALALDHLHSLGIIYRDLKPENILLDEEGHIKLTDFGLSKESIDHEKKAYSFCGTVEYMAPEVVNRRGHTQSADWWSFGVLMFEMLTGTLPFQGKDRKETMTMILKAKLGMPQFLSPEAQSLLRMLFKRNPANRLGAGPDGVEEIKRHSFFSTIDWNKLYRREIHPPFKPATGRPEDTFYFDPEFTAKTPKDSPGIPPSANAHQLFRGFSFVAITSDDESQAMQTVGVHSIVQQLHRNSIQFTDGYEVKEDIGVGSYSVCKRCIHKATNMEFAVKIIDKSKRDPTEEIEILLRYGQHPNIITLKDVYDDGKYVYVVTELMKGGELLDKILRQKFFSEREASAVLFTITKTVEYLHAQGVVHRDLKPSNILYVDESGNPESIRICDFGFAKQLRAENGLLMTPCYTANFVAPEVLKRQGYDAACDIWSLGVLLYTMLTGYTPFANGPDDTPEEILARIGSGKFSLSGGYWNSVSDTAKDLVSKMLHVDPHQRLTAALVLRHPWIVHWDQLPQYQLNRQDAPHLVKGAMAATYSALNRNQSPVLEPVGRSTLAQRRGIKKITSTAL
Sequence of Ribosomal protein S6 kinase alpha-2 (Homo sapiens) (Q15349 whole entry): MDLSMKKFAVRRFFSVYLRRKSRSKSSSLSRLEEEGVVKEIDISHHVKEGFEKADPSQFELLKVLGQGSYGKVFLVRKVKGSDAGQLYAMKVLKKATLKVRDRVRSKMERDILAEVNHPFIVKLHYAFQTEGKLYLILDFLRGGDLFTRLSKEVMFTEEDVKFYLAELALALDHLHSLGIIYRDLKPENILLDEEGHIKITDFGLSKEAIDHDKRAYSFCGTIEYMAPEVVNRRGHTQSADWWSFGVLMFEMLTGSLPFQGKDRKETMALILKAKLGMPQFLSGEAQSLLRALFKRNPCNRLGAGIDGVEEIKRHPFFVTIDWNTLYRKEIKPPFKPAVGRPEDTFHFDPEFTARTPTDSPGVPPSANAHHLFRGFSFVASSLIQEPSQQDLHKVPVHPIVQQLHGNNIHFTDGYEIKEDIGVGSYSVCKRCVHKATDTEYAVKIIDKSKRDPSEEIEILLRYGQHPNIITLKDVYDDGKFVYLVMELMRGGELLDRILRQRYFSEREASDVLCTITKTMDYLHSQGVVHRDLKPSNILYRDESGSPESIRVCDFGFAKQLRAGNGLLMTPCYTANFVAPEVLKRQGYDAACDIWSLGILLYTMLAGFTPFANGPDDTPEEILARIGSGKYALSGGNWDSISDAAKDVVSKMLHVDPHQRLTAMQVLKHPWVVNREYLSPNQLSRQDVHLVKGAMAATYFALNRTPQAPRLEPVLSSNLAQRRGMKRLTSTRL
Sequence of Rho-associated protein kinase 2 (Homo sapiens) (O75116 whole entry, looked up): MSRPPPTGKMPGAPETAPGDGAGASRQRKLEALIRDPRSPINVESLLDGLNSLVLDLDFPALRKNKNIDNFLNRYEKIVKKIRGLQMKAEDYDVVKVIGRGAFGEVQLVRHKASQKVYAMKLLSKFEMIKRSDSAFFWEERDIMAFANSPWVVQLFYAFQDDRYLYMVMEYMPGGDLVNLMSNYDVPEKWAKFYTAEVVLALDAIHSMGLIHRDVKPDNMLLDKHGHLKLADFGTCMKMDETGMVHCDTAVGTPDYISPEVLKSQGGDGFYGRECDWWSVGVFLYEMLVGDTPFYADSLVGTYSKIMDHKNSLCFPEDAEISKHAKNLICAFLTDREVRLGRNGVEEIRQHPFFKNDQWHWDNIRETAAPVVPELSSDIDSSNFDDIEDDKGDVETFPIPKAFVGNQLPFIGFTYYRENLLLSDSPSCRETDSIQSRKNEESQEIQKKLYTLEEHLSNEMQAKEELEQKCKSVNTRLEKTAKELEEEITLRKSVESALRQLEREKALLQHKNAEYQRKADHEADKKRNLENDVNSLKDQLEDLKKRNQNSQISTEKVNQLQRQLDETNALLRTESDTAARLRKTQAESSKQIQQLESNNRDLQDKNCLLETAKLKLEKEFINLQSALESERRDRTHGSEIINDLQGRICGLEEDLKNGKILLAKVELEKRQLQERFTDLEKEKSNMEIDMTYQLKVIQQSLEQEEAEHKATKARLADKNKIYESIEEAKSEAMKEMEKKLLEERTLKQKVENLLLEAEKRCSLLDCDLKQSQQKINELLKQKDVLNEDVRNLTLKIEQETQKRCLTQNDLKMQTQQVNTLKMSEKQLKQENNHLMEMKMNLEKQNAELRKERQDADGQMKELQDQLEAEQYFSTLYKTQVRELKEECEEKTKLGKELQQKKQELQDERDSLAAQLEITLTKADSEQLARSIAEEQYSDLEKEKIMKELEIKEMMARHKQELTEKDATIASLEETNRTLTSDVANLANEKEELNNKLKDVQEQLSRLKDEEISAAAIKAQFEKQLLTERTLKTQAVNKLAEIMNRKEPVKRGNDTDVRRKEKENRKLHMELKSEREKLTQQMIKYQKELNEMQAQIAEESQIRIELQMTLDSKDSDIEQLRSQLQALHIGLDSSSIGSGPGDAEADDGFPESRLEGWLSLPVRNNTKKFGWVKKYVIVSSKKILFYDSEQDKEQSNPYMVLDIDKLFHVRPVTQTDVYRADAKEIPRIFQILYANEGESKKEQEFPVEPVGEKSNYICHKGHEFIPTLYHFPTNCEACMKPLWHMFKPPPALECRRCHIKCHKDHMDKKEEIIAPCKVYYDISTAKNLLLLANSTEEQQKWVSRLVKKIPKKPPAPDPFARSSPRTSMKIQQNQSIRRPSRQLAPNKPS
Sequence of Rho-associated protein kinase 1 (Homo sapiens) (Q13464 2-1354 limits assumed): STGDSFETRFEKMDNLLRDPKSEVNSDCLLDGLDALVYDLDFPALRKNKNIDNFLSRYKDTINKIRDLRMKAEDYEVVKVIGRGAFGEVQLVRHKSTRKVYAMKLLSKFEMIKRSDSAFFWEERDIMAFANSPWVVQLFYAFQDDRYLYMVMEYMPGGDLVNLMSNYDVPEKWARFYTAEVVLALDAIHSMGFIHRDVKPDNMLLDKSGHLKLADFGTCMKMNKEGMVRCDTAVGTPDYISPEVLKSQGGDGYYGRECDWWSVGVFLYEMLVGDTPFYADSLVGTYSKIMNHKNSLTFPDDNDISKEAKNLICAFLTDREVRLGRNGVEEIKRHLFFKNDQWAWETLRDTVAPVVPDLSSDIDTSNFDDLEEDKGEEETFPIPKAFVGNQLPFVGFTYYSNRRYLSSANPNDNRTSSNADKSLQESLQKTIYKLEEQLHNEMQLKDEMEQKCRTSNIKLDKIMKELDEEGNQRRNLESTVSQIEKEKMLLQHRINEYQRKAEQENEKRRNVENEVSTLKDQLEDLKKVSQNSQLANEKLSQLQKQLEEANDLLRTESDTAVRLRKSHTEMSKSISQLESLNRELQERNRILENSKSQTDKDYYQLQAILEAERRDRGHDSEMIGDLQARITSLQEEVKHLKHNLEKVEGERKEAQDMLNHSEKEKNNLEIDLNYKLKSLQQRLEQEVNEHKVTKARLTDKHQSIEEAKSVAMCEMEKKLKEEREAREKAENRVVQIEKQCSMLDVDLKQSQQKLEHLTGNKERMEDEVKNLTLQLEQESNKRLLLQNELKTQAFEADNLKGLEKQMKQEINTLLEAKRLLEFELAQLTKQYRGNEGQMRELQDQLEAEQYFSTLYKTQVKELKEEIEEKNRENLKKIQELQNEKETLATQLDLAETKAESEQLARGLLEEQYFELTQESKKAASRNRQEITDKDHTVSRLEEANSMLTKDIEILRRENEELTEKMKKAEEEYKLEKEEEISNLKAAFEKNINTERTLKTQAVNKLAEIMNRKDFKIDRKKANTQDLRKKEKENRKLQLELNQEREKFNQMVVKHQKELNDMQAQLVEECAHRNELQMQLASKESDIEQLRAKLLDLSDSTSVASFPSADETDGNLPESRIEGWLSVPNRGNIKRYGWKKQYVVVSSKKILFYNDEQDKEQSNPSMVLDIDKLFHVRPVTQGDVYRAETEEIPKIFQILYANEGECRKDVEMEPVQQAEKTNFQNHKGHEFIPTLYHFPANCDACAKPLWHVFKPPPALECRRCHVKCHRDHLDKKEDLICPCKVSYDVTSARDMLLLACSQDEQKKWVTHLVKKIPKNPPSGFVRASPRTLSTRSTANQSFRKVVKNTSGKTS
Sequence of Ribosomal protein S6 kinase alpha-1 (Homo sapiens) (Q15418 whole entry): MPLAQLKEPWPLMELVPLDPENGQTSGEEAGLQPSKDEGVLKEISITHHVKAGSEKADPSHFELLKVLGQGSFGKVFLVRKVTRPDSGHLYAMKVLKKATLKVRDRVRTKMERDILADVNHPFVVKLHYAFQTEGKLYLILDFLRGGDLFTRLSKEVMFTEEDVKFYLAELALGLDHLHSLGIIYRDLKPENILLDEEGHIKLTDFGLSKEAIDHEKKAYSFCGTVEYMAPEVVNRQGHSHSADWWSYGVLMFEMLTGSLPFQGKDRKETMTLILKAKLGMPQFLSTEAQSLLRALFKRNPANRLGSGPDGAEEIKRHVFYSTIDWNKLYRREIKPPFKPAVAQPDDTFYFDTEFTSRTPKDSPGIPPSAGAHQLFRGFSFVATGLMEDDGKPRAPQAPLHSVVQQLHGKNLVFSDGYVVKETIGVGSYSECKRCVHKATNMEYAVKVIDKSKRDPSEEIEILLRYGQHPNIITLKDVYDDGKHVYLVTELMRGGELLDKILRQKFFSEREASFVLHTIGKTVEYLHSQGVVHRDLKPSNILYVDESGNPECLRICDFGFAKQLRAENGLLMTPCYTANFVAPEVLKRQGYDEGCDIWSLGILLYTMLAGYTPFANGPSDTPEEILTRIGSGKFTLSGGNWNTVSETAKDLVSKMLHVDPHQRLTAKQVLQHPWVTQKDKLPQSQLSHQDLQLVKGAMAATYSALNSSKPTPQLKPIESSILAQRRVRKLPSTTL

Structure (SMILES) | inhibition [1] | inhibition [2] | inhibition [3] | inhibition [4] | inhibition [5] | inhibition [6] | inhibition [7] | inhibition [8] | inhibition [9] | inhibition [10]
NC(=O)c1sc(-n2cnc3cc(C(F)(F)F)ccc32)cc1OCc1ccccc1Br | 0.79% | 0.92% | 1.05% | 1.6% | 2.97% | 3.26% | 3.31% | 2.33% | 1.83% | 1.36%
NS(=O)(=O)c1ccc(-c2ccc3c(NC(=O)C4CC4)n[nH]c3c2)cc1 | 2.34% | 0.8% | 1.01% | 1.47% | 0.59% | 0.4% | 1.28% | 0.45% | 2.46% | 1.52%
CCn1c(-c2nonc2N)nc2c(C#CC(C)(C)O)ncc(OCC3CCNCC3)c21 | 13.7% | 6.21% | 27.5% | 4.34% | 19.9% | 4.16% | 19% | 2.47% | 7.78% | 2.29%
Fc1ccc(-c2ncn(C3CCNCC3)c2-c2ccnc(Oc3ccccc3)n2)cc1 | 1.62% | -0.24% | 0.28% | -0.66% | -0.32% | -1.31% | -1.67% | 1.35% | 0.51% | -0.22%
COc1cccc(COc2cc(-n3cnc4ccccc43)sc2C(N)=O)c1 | -0.3% | -0.06% | 0.84% | 0.37% | 0.21% | 0.89% | -1.45% | -0.15% | 1.4% | 1.09%
COc1cc(C=NNc2ncnc3c2cnn3Cc2ccccc2)ccc1O | 5.87% | -0.21% | 1.36% | 1.68% | 3.82% | 1.86% | 3.94% | -0.6% | 1.82% | -1.29%
CCn1c(-c2nonc2N)nc2c(C#CCN)ncc(OCCCN)c21 | 48.7% | 10.6% | 53.7% | 20.1% | 68.3% | 24.4% | 72.9% | 7.65% | 48.5% | 1.06%
COc1cc2c(cc1Nc1nc(Nc3ccsc3C(N)=O)c3cc[nH]c3n1)N(C(=O)CN(C)C)CCC2 | 26.1% | 3.13% | 23.2% | 7.13% | 34.8% | -6.28% | -1.3% | 0.29% | 7.85% | 0.38%
Nc1nonc1-c1nc2cnccc2n1C1CCCCC1 | 78.4% | 42.4% | 83.4% | 52.1% | 86.4% | 40.9% | 81.4% | 70% | 92.6% | 6.78%
CCn1c(-c2nonc2N)nc2c(C#CC(C)(C)O)ncc(OC[C@@H]3CCCN3)c21 | 12.4% | -0.51% | 10% | -0.68% | 23.3% | 3.35% | 24.9% | 2.02% | 13.3% | -0.15%
CCn1c(-c2nonc2N)nc2c(C#CC(C)(C)O)nc(O[C@@H](CN)c3ccccc3)cc21 | 51.7% | 11.5% | 59.4% | 19.1% | 71.6% | 18% | 69.5% | 15.4% | 69.9% | 4.01%
Cc1cc(-c2ccco2)cc(C)c1/C=C/c1cncc(-c2nn[nH]n2)c1 | 1.58% | 0.76% | 1.41% | 0.75% | 1.35% | 0.67% | 0.7% | 1.44% | 0.92% | -0.24%
COc1cccc(-n2ncc3c(N/N=C/c4ccncc4)ncnc32)c1 | 9.67% | 4.97% | 19.4% | 3.51% | 7.17% | 1.43% | 4.26% | 2.35% | 4.92% | 2.25%
NS(=O)(=O)c1ccc(N/C=C2\C(=O)Nc3ccc4ncsc4c32)cc1 | 33% | 12% | 47.5% | 4.22% | 31.3% | 6.13% | 36% | 16.5% | 66.1% | 12.6%
